From PubChem BioAssay (Tox21) come the findings set out here.

Assay [1] has as its target Thyrotropin-releasing hormone receptor (Homo sapiens) (UniProt P34981). In words: qHTS assay to identify small molecule agonists of the thyrotropin-releasing hormone receptor (TRHR) signaling pathway (AID 1346891; calls by dose curve;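 also: HEK293 cells expressing TRHR with calcium dye readout; series mostly up to about 58 µM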). The method, boiled down:
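Kinetic fluorescence (3 min, 1 s intervals) reported intracellular calcium after compound transfer onto TRHR-Hek293 cells pre-loaded with dye for 2 h at 37 °C.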
(In general: Quantitative high-throughput screening tests each substance at several concentrations.)

Assay [2] is described as follows: Caspase-3/7 induction in HepG2 cells by small molecules, qHTS assay (AID 1346978). Also: nearly all actives have a fitted effect of over 15% in size. The essentials:
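Wild-type HepG2 cells, 2,000/well, settled 5 hr at 37 C and 5% CO2, then compound-treated for 17 hr; caspase-3/7 activity read by luminescent Caspase-Glo 3/7 after 30 min at room temperature.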

Assay [3] is described as follows: Caspase-3/7 induction in CHO-K1 cells by small molecules, qHTS cell viability counter screen (AID 1346979). Also: nearly all actives have a fitted effect of over 35% in size. Also: potency is read from the fitted curve at half-maximal effect. The method, boiled down: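 Seeding: 1,500 CHO-K1 cells/well. Rest: 5hr, 37C. Treatment: compounds in DMSO, 16hr. Read: CellTiter-Fluor, 1hr, fluorescence.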
A short description of assay [4]: Caspase-3/7 induction in CHO-K1 cells by small molecules, qHTS assay (AID 1346980). Also: nearly all actives have a fitted effect of over 15% in size. The method, boiled down: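 Wild-type CHO-K1 cells exposed to compounds for 17hr at 37 C, 5% CO2. Caspase-3/7 activity then measured by Caspase-Glo 3/7 luminescence after 30min at room temperature.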
Assay [5] can be described thus: Caspase-3/7 induction in HepG2 cells by small molecules, qHTS cell viability counter screen (AID 1346981). Also: nearly all actives have a fitted effect of over 30% in size. Also: potency is read from the fitted curve at half-maximal effect. The essentials:
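Treatment of HepG2 cells with DMSO-delivered compounds ran 16 hr at 37 C following a 5-hr pre-incubation of 2,000 cells/well. CellTiter-Fluor fluorescence, read after 1 hr, served as the viability measure in a qHTS format.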

For assay [6], the target named is Nuclear receptor subfamily 1 group I member 2 (Homo sapiens) (UniProt O75469). In words: Human pregnane X receptor (PXR) small molecule agonists, qHTS assay (AID 1346982). Also: nearly all actives have a fitted effect of over 35% in size. Also: potency is read from the fitted curve at half-maximal effect. The essentials:
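Stable HepG2 line reporting PXR-mediated CYP3A4 expression via luciferase. Treatment: 24 hr with compounds in DMSO at 37 C. Detection: ONE-Glo luminescence.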

For assay [7], the target named is Nuclear receptor subfamily 1 group I member 2 (Rattus norvegicus) (UniProt Q9R1A7). Put plainly: Rat pregnane X receptor (rPXR) activation by small molecules, qHTS assay (AID 1346983). Also: nearly all actives have a fitted effect of over 20% in size. Also: potency is read from the fitted curve at half-maximal effect. The settings on record: rPXR luciferase reporter cells, One-Glo luminescence, 24 h; max activation: active compounds read high. The method, boiled down: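 Cell-based rPXR activation assay: rPXR cells, 2,000 per well, rested 5hr at 37 C, then exposed to compounds in DMSO for 24 hr at 37 C. Luciferase activity read by One-Glo luminescence after 30 min at room temperature.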
Nuclear receptor subfamily 1 group I member 2 (Rattus norvegicus), sequence (Q9R1A7 whole entry, looked up): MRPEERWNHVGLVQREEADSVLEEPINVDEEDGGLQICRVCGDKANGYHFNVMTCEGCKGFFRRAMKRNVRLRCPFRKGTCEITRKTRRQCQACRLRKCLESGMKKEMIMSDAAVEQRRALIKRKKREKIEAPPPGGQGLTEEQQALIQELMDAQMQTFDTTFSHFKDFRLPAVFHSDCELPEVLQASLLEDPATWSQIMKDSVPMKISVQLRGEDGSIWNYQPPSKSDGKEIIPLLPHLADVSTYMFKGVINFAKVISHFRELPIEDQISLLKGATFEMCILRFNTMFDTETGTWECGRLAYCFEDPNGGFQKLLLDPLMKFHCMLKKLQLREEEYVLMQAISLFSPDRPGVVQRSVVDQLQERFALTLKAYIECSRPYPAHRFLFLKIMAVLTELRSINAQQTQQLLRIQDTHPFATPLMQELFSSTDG

Assay [8] concerns the target Nuclear receptor subfamily 1 group I member 2 (Homo sapiens) (UniProt O75469). Put plainly: Human pregnane X receptor (PXR) activation by small molecules, qHTS assay (AID 1346985). Also: nearly all actives have a fitted effect of over 40% in size. The essentials:
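DPX-2 cells (HepG2 co-transfected with a PXR response element and a CYP3A4-promoter luciferase construct) were seeded at 2,000 per well, rested 5 hr at 37C, then exposed to DMSO-dissolved compounds for 24 hr. Activation was read as luciferase luminescence.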

Assay [9] has the same target. In words: CYP3A4 induction through human pregnane X receptor (PXR) by small molecules, qHTS assay (AID 1346984). Also: nearly all actives have a fitted effect of over 40% in size. The essentials: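 After 24 h at 37C with compound, DPX-2 cells (HepG2, co-transfected PXR response element and CYP3A4 promoter-luciferase) got 3uM final P450-Glo Luciferin-IPA for 3 h; One-Glo luminescence followed.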
A short description of assay [10]: Human pregnane X receptor (PXR) small molecule agonists, qHTS cell viability counter screen (AID 1346977). Also: nearly all actives have a fitted effect of over 50% in size. The method, boiled down: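 HepG2 cells stably carrying the PXR-Luc reporter are cultured with 5% charcoal-stripped FBS and treated with compounds for 24hr. CellTiter-Fluor is added at 23hr and fluorescence is read after 1hr.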

A number with no mark means an inactive call. Inconclusive results are not listed. Activity calls are given as the source filed them. Unless noted, calls follow the shape of the dose curve; as a rule, active = well fitted curve in the direction sought with a large enough effect in the repeat runs; inconclusive = weak or mixed curves; inactive = no such curve, though single readings can be large; an effect the other way counts as inactive or inconclusive.
% is scaled to controls: 0 for no effect and ±100 for the full control effect.

Nuclear receptor subfamily 1 group I member 2 (Homo sapiens), sequence (O75469 whole entry, looked up): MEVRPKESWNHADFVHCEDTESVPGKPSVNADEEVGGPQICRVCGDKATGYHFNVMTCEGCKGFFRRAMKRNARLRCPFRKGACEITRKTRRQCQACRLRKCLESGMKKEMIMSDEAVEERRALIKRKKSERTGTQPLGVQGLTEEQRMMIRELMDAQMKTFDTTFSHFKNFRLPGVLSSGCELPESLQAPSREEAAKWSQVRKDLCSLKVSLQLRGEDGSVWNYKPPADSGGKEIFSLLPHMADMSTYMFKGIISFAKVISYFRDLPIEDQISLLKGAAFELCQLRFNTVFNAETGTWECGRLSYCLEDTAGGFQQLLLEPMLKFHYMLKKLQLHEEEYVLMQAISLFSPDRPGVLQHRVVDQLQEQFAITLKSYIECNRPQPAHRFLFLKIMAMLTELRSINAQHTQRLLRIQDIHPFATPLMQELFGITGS
Thyrotropin-releasing hormone receptor (Homo sapiens), sequence (P34981 whole entry, looked up): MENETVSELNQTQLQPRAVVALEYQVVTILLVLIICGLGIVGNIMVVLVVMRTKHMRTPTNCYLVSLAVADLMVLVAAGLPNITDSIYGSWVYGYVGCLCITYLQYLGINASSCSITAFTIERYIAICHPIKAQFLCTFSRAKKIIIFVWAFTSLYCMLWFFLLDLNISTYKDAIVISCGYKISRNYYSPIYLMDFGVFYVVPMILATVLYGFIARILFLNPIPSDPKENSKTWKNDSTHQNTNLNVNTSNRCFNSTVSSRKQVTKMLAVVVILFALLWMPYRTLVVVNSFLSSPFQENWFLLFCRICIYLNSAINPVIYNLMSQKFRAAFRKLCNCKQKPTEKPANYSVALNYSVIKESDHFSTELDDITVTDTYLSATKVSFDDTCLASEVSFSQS

Regarding `O=C1c2ccccc2C(=O)C1c1ccc2ccccc2n1`, in assay [1], the outcome was inactive. In addition, the Potency entry in [2] and in [4] was “inactive” each time. Moreover, the figures for the Potency in assay [3], in [5] and in assay [6] were 9.59 µM (active), 6.05 µM (active) and 1.91 µM (active), respectively.
Turning to `Cc1ccc(NC=O)c(C)c1`, the result in [1] was inactive. Also, the Potency entry in assay [2], in assay [4], in assay [5] and in assay [6] was “inactive” each time.
`O=C(NC1CCN(CCc2c[nH]c3ccccc23)CC1)c1ccccc1`: the result in [1] was inactive. The Potency entry in assay [2], in [3], in assay [4], in assay [5], in [6] and in assay [8] was “inactive” throughout. Besides, in [7], the max activation was -9.19%.
Consider `CC/C=C/CCO`, for which the molecule was classed as inactive in assay [1]. The Potency result in assay [2], in assay [3], in [4], in assay [5] and in assay [6] was “inactive” each time.
For the molecule `CCOc1cc(OCC)c(C(C)=O)cc1OCC`, the molecule was classed as inactive in assay [1]. The Potency result in assay [2] and in [4] was “inactive” throughout. Also, the Potency in [3] and in assay [6] was 26.8 µM (active) in each case.
With `O=C(OCCOCCOCCOC(=O)c1ccccc1)c1ccccc1`, the call in assay [1] was inactive. Further, the Potency entry in assay [2], in [3] and in assay [4] was “inactive” in each case. The Potency in [6] is 27.3 µM (active).
With `Cc1ccc2c(Cl)cc(Cl)c(O)c2n1`, the result in assay [1] was inactive. The Potency entry in [2], in assay [4] and in assay [6] was “inactive” in each case.
Regarding `O=C1CCCN1CCO`, in [1], the result was inactive. Besides, the Potency result in assay [2], in assay [4], in assay [5] and in assay [6] was “inactive” in each case.
For the molecule `Cc1c(-c2cccnc2)c2ccccc2n1CCCCC(=O)O`, the molecule was classed as inactive in assay [1]. Also, the Potency result in [2], in assay [3], in assay [4], in assay [5] and in assay [6] was “inactive” throughout.
As for `CC(=O)S[C@H](C(=O)N[C@H]1Cc2ccccc2[C@H]2CCC[C@@H](C(=O)O)N2C1=O)C(C)C`, the molecule was classed as inactive in [1]. The Potency result in assay [2], in assay [3], in [4], in assay [5] and in assay [6] was “inactive” throughout.
As to `C1CCN(CN2CCCCC2)CC1`, the outcome in [1] was inactive. Also, the Potency entry in assay [2], in [4], in assay [5] and in assay [6] was “inactive” throughout.
For `Nc1ccccc1Nc1ccccc1`, the molecule was called inactive in [1]. Further, the Potency result in assay [2] and in assay [4] was “inactive” throughout. Moreover, the figures for the Potency in assay [3] and in [6] were 27.4 µM (active) and 19.4 µM (active), respectively.
As to `S=c1[nH][nH]c(=S)s1`, in assay [1], the molecule was called inactive. For the same molecule, the Potency entry in [2], in assay [3], in assay [4] and in assay [6] was “inactive” throughout.
With `C[C@H](N)C(=O)N[C@@H](C)C(=O)NC1[C@H]2CN(c3nc4c(cc3F)c(=O)c(C(=O)O)cn4-c3ccc(F)cc3F)C[C@@H]12` (stereo not given in full), the call in [1] was inactive. The Potency result in [2] and in [4] was “inactive” throughout. Also, the Potency in [3] is 7.5 µM (active); in [6] it was 21.1 µM (active).
As for `Nc1ccc(C(=O)Oc2ccccc2)c(O)c1`, the outcome in assay [1] was inactive. For the same molecule, the Potency result in assay [2], in [3], in [4], in assay [5], in [6] and in [9] was “inactive” each time. Moreover, in [8], the Potency entry is “inactive”. The max activation in assay [7] is 0.405%.
For `O=C1C=CCCC1`, the Potency entry in assay [10], in assay [2], in assay [3], in assay [4], in assay [5] and in assay [6] was “inactive” each time.
`CCCN(C1CCN(C(=O)C2CCNCC2)CC1)[C@@H]1CCc2ccc(OC)cc2C1`: the Potency entry in assay [2], in assay [3], in assay [4], in assay [5] and in assay [6] was “inactive” each time.
As for `N#C[C@@H]1CC(F)(F)CN1C(=O)CNC1CC2CCC(C1)N2c1ncccn1` (stereo not given in full), the Potency result in assay [10], in [2], in assay [3], in [4], in assay [5] and in [6] was “inactive” in each case.
Regarding `CC1=CC(=C(c2ccc(N)cc2)c2ccc(N)cc2)C=CC1=N`, in assay [2], the caspase activation is 0.381% [at 8.39 µM]. Also, the caspase-3/7 activation in assay [4] was 1.62% [at 8.39 µM]. For the same molecule, in assay [6], the activation was -7.87% [at 8.39 µM]. Moreover, in assay [7], the max activation was -21.7%. Moreover, the Potency result in [9] and in assay [8] was “inactive” in each case.
As to `CCOC(=O)CC(O)(CC(=O)OCC)C(=O)OCC`, the Potency entry in assay [10], in assay [2], in [3], in assay [4], in assay [5] and in assay [6] was “inactive” each time.
`FC1(F)C(F)(F)C(F)(F)C2(F)C(F)(C1(F)F)C(F)(F)C(F)(F)C1(F)C(F)(F)C(F)(F)C(F)(F)C(F)(F)C12F` (stereo not given): the Potency entry in assay [2], in [4] and in [6] was “inactive” each time.
`CC(=O)c1cccnc1`: the Potency entry in assay [10], in [2], in assay [4], in assay [5] and in assay [6] was “inactive” throughout.
Turning to `Oc1ccc(Oc2ccccc2)cc1`, the Potency result in assay [10], in assay [2], in assay [4] and in assay [5] was “inactive” in each case. Further, the Potency in assay [6] is 46.1 µM (active).
As for `CC1(C)C(=O)NC(=O)N1CO`, the Potency result in assay [10], in assay [2], in assay [3], in [4], in assay [5] and in [6] was “inactive” in each case.
Take `CCCc1nc(C)c2c(=O)[nH]c(-c3cc(S(=O)(=O)N4CCN(CC)CC4)ccc3OCC)nn12`: the Potency result in [10], in assay [2], in assay [3], in assay [4] and in assay [5] was “inactive” throughout. Further, the Potency in [7] was 3.55 µM (active).
`O=C(O)c1cc(C(=O)O)c(C(=O)O)cc1C(=O)O`: the Potency entry in assay [10], in assay [2], in assay [3], in assay [4], in assay [5] and in [6] was “inactive” each time.
Consider `COC(=O)Cc1cccc2ccccc12`, for which the Potency result in assay [10], in assay [2], in [3], in assay [4] and in [6] was “inactive” throughout.
